{"source": "PubChem BioAssay (Tox21)", "note": "A number with no mark means an inactive call. Where a call stands in place of a potency, no number is given. Calls of active or inactive are those of the source. Calls come from the whole dose curve; as a rule, active = well fitted activation curve with a large enough effect in the repeat runs; inconclusive = weak or mixed curves; inactive = flat fitted curve, though single readings scatter. Potency is the fitted concentration of half-maximal effect.", "data": [{"assay": "A CellTox Green Cytotoxicity Assay to monitor cytotoxicity in HEK293 cells - 0 hour (AID 1224869); note: nearly all actives have a fitted effect of over 50% in size", "settings": "CellTox Green fluorescence; series mostly up to 76.8 µM", "from_the_text": "National Center for Advancing Translational Sciences [NCATS]\nNIH Chemical Genomics Center [NCGC]\nU.S. Environmental Protection Agency [EPA]\nNational Institutes of Environmental Health Sciences [NIEHS]\nNational Toxicology Program [NTP]\nCell-based models are critical for drug discovery. Determining the natural cytotoxic effects resulting from test compounds is an essential research activity. A CellTox Green Cytotoxicity Assay to monitor cytotoxicity in real time of continues cell culture during 40 hours of the compound treatment was used to screen Tox21 10K library compounds in Hek293 cells. CellTox Green Cytotoxicity Assay is a nonlytic, homogeneous, biofluorescent method to measure cytotoxicity in cell culture after experimental manipulation. The assay system uses a proprietary asymmetric cyanine dye that is excluded from viable cells but preferentially stains the dead cell's DNA. […] Viable cells produce no appreciable increases in fluorescence. Therefore, the fluorescence signal produced by the binding interaction with dead cell DNA is proportional to cytotoxicity.\nThe mixture of Hek293 cell suspension and reagents were dispensed at 600cells/6 ul/well in 1536-well tissue culture treated black solid bottom plates using a Multidrop dispenser. After the assay plates were incubated at a 37 C/5% CO2 incubator for 5 hours, 23 nL of compounds dissolved in DMSO, positive and negative controls was transferred to the assay plate by a pintool work station. The plates were incubated at 37 C for 40 hours. The fluorescence intensity were measured at 0h, 8h, 16h, 24h, 32h and 40h time points using ViewLux plate reader during compound treatment.", "values": [{"molecule": "Oc1cccc(Cl)c1", "Potency": "inactive"}, {"molecule": "O=C(O)COc1cc(Cl)c(Cl)cc1Cl", "Potency": "inactive"}, {"molecule": "CCC1CCC(=O)O1", "note": "(stereo not given)", "Potency": "inactive"}, {"molecule": "C=CC(=O)OCC", "Potency": "inactive"}, {"molecule": "O=C1CC[C@@]2(O)[C@H]3Cc4ccc(O)c5c4[C@@]2(CCN3CC2CC2)[C@H]1O5", "Potency": "inactive"}, {"molecule": "c1ccc2c(c1)sc1ccccc12", "Potency": "inactive"}, {"molecule": "COP(=O)(OC)OC(Br)C(Cl)(Cl)Br", "note": "(stereo not given)", "Potency": "inactive"}, {"molecule": "C[C@H](N)[C@H](O)c1ccc(O)c(O)c1", "Potency": "16.9 µM (active)"}, {"molecule": "CC(Cl)C(=O)O", "note": "(stereo not given)", "Potency": "inactive"}, {"molecule": "Nc1cccc2ccccc12", "Potency": "inactive"}, {"molecule": "c1ccc2sc(SNC3CCCCC3)nc2c1", "Potency": "inactive"}, {"molecule": "O=P(OCC(Br)CBr)(OCC(Br)CBr)OCC(Br)CBr", "note": "(stereo not given)", "Potency": "inactive"}, {"molecule": "O=C(CCl)CCl", "Potency": "inactive"}, {"molecule": "CCC(C)(C)O", "Potency": "inactive"}, {"molecule": "CCOP(=S)(OCC)Oc1ccc(S(C)=O)cc1", "note": "(stereo not given)", "Potency": "inactive"}, {"molecule": "CNC(=O)Oc1cccc(N=CN(C)C)c1", "Potency": "inactive"}, {"molecule": "CON(C)C(=O)Nc1ccc(Cl)cc1", "Potency": "inactive"}, {"molecule": "CN1C(=O)CN=C(c2ccccc2)c2cc([N+](=O)[O-])ccc21", "Potency": "inactive"}, {"molecule": "C=CCc1ccccc1O", "Potency": "inactive"}, {"molecule": "CC(C)CCON=O", "Potency": "inactive"}, {"molecule": "O=C(O)C(F)(F)C(F)(F)C(F)(F)C(F)(F)C(F)(F)C(F)(F)C(F)(F)C(F)(F)F", "Potency": "inactive"}, {"molecule": "CC(C)(c1ccccc1)c1cc(-n2nc3ccccc3n2)c(O)c(C(C)(C)c2ccccc2)c1", "Potency": "inactive"}, {"molecule": "CCOP(=S)(OCC)SCSc1cc(Cl)ccc1Cl", "Potency": "inactive"}, {"molecule": "CCCCNC(=O)OCC#CI", "Potency": "inactive"}, {"molecule": "CCOP(=S)(S)OCC", "Potency": "inactive"}, {"molecule": "OCC1CO1", "note": "(stereo not given)", "Potency": "inactive"}, {"molecule": "CC(Cc1ccccc1)NCc1ccccc1Cl", "note": "(stereo not given)", "Potency": "inactive"}, {"molecule": "CCCCC#N", "Potency": "inactive"}, {"molecule": "CCOP(=O)(O)C(N)=O", "Potency": "inactive"}, {"molecule": "CCCBr", "Potency": "inactive"}, {"molecule": "CCC[N+](CCC)(CCC)CCC", "Potency": "inactive"}, {"molecule": "CCCCCCCCn1sccc1=O", "Potency": "inactive"}, {"molecule": "CN(C)c1ccc(N=O)cc1", "Potency": "inactive"}, {"molecule": "CC(C)(C)OOC(C)(C)CCC(C)(C)OOC(C)(C)C", "Potency": "inactive"}, {"molecule": "O=C(O)CCCOc1ccc(Cl)cc1Cl", "Potency": "inactive"}, {"molecule": "Nc1c(Br)cc(Br)c2c1C(=O)c1ccccc1C2=O", "cytotoxicity": "-2.18% [at 15.8 µM]"}, {"molecule": "O=C(O)C(O)C(O)C(=O)O", "note": "(stereo not given)", "Potency": "inactive"}, {"molecule": "C[C@]12C=CC3=C4CCC(=O)C=C4CC[C@H]3[C@@H]1CC[C@@H]2O", "Potency": "inactive"}, {"molecule": "C=CCSSCC=C", "Potency": "inactive"}, {"molecule": "CC(Oc1cc(Cl)c(Cl)cc1Cl)C(=O)O", "note": "(stereo not given)", "Potency": "inactive"}]}]}
